From PubChem BioAssay (NCI)
The panel holds about 83,000 compounds, 20% with a hit somewhere; the sample as a whole holds those more often.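 For each line, cells grew in 96-well plates with the test compound present at a single concentration for 48 hours.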 Activity calls are given as the source filed them. Rule for the calls: active = growth percent below 10; inactive = the rest.

How the values were obtained:
Test in all cases: NCI-60 one-dose screen, 48 h (100 = growth as untreated, 0 = no growth, -100 = all killed)
Details in all cases: 10 µM unless noted
SR leukemia = test system: SR leukemia
RPMI-8226 leukemia = test system: RPMI-8226 leukemia
OVCAR-8 ovarian = test system: OVCAR-8 ovarian
OVCAR-5 ovarian = test system: OVCAR-5 ovarian
OVCAR-4 ovarian = test system: OVCAR-4 ovarian
SK-OV-3 ovarian = test system: SK-OV-3 ovarian
IGROV1 ovarian = test system: IGROV1 ovarian
OVCAR-3 ovarian = test system: OVCAR-3 ovarian
NCI/ADR-RES ovarian = test system: NCI/ADR-RES ovarian
HS 578T breast = test system: HS 578T breast

Measured: growth

O=C(CBr)c1ccc(OC(=O)c2ccccc2)cc1
inactive: SR leukemia 88.6% | RPMI-8226 leukemia 89.9% | OVCAR-8 ovarian 104% | OVCAR-5 ovarian 102% | OVCAR-4 ovarian 99% | SK-OV-3 ovarian 100% | IGROV1 ovarian 116% | OVCAR-3 ovarian 105% | NCI/ADR-RES ovarian 101%

CCCCCCC1N=C(N)N=C(N)N1c1cccc(Cl)c1 (stereo unspecified)
inactive: SR leukemia 31.5% | RPMI-8226 leukemia 14% | OVCAR-8 ovarian 35.7% | OVCAR-5 ovarian 58.9% | OVCAR-4 ovarian 43.9% | SK-OV-3 ovarian 45.1% | IGROV1 ovarian 58% | OVCAR-3 ovarian 41.5% | HS 578T breast 55.2% | NCI/ADR-RES ovarian 111%

COc1ccc2c(c1)c(CC(=O)O)c(C)n2C(=O)c1ccc(Cl)cc1
inactive: SR leukemia 106% | RPMI-8226 leukemia 83.8% | OVCAR-8 ovarian 104% | OVCAR-5 ovarian 105% | OVCAR-4 ovarian 102% | SK-OV-3 ovarian 119% | IGROV1 ovarian 99% | OVCAR-3 ovarian 125% | HS 578T breast 97.8% | NCI/ADR-RES ovarian 98%

CCN(CC)CCNc1ccc([N+](=O)[O-])c2sc3ccccc3c(=O)c12
active: IGROV1 ovarian -10.9%
inactive: SR leukemia 11.1% | RPMI-8226 leukemia 22.2% | OVCAR-8 ovarian 19.1% | OVCAR-5 ovarian 45% | OVCAR-4 ovarian 12% | SK-OV-3 ovarian 32.6% | OVCAR-3 ovarian 36.7% | HS 578T breast 20.4% | NCI/ADR-RES ovarian 32.8%

COc1cc(/C=C/c2ccnc3ccccc23)cc(OC)c1OC
active: SR leukemia 7.06% | NCI/ADR-RES ovarian -25.5%
inactive: RPMI-8226 leukemia 60.6% | OVCAR-8 ovarian 42.5% | OVCAR-5 ovarian 50.5% | OVCAR-4 ovarian 54.6% | SK-OV-3 ovarian 30.1% | IGROV1 ovarian 59.1% | OVCAR-3 ovarian 16.4%

Oc1c(C(Nc2ccccc2)c2ccccc2)ccc2cccnc12 (stereo unspecified)
inactive: SR leukemia 27.3% | RPMI-8226 leukemia 37.3% | OVCAR-8 ovarian 19.8% | OVCAR-5 ovarian 59.5% | OVCAR-4 ovarian 33.2% | SK-OV-3 ovarian 40.5% | IGROV1 ovarian 41.3% | OVCAR-3 ovarian 24.3% | HS 578T breast 70.4% | NCI/ADR-RES ovarian 16.8%

O=C1C=CC(=O)N1c1cccc2c1CCCC2
inactive: SR leukemia 87.6% | RPMI-8226 leukemia 100% | OVCAR-8 ovarian 110% | OVCAR-5 ovarian 103% | OVCAR-4 ovarian 102% | SK-OV-3 ovarian 99.5% | IGROV1 ovarian 97.5% | OVCAR-3 ovarian 106% | HS 578T breast 114% | NCI/ADR-RES ovarian 112%

CC(/C=N/NC(N)=S)Cc1ccc(C(C)C)cc1 (stereo unspecified)
inactive: SR leukemia 135% | RPMI-8226 leukemia 104% | OVCAR-8 ovarian 79.3% | OVCAR-5 ovarian 86.6% | OVCAR-4 ovarian 29.8% | SK-OV-3 ovarian 85.8% | IGROV1 ovarian 25.7% | OVCAR-3 ovarian 77.7% | HS 578T breast 71.7% | NCI/ADR-RES ovarian 64.4%

N=C1C=C(N)C(=O)c2ccccc21
active: SR leukemia 1.77% | RPMI-8226 leukemia 5.15% | OVCAR-8 ovarian -20.1% | OVCAR-5 ovarian -85.8% | OVCAR-4 ovarian -99.6% | SK-OV-3 ovarian -87% | IGROV1 ovarian -37.6% | OVCAR-3 ovarian -87.6% | NCI/ADR-RES ovarian -76.4%

CC1(C)CCCC2=C1C(=O)N(SC(Cl)(Cl)Cl)C2=O
inactive: SR leukemia 77.2% | RPMI-8226 leukemia 91.9% | OVCAR-8 ovarian 102% | OVCAR-5 ovarian 103% | OVCAR-4 ovarian 98.2% | SK-OV-3 ovarian 93.7% | IGROV1 ovarian 103% | OVCAR-3 ovarian 104% | HS 578T breast 102% | NCI/ADR-RES ovarian 105%

COc1cc2c(c(OC)c1OC)-c1ccc(NCc3ccccc3)c(=O)cc1[C@@H](NC(C)=O)CC2
inactive: OVCAR-8 ovarian 14.5% | OVCAR-5 ovarian 41.8% | OVCAR-4 ovarian 29.6% | NCI/ADR-RES ovarian 66.4%
active: SR leukemia 2.36% | RPMI-8226 leukemia 8.4% | SK-OV-3 ovarian -6.57% | IGROV1 ovarian -15.6% | OVCAR-3 ovarian -39.2%

C[n+]1ccccc1C[n+]1ccccc1
inactive: SR leukemia 88.6% | RPMI-8226 leukemia 108% | OVCAR-8 ovarian 95.9% | OVCAR-5 ovarian 113% | OVCAR-4 ovarian 113% | SK-OV-3 ovarian 109% | IGROV1 ovarian 130% | OVCAR-3 ovarian 123% | NCI/ADR-RES ovarian 113%

O=C1C=CC(=O)N1C1CCCCCCCCCCC1
active: SR leukemia 5.7%
inactive: RPMI-8226 leukemia 31.1% | OVCAR-8 ovarian 86% | OVCAR-5 ovarian 99.8% | OVCAR-4 ovarian 89.5% | SK-OV-3 ovarian 90.6% | IGROV1 ovarian 80.3% | OVCAR-3 ovarian 53% | HS 578T breast 108% | NCI/ADR-RES ovarian 102%

CCCCCCCCCCCC(=O)OC(C)C(=O)NCCCC (stereo unspecified)
inactive: SR leukemia 85.7% | RPMI-8226 leukemia 104% | OVCAR-8 ovarian 100% | OVCAR-5 ovarian 107% | OVCAR-4 ovarian 108% | SK-OV-3 ovarian 102% | IGROV1 ovarian 107% | OVCAR-3 ovarian 107% | NCI/ADR-RES ovarian 101%

CCOC(=O)NC(/C=C/c1ccccc1)NC(=O)OCC
inactive: SR leukemia 103% | RPMI-8226 leukemia 101% | OVCAR-8 ovarian 108% | OVCAR-5 ovarian 108% | OVCAR-4 ovarian 109% | SK-OV-3 ovarian 90.3% | IGROV1 ovarian 106% | OVCAR-3 ovarian 107% | NCI/ADR-RES ovarian 109%

N#CC(I)CS(=O)(=O)c1ccccc1 (stereo unspecified)
inactive: SR leukemia 109% | RPMI-8226 leukemia 101% | OVCAR-8 ovarian 91.5% | OVCAR-5 ovarian 106% | OVCAR-4 ovarian 95.4% | SK-OV-3 ovarian 102% | IGROV1 ovarian 69.3% | OVCAR-3 ovarian 76.4% | HS 578T breast 114% | NCI/ADR-RES ovarian 97.4%

CCOc1ccc(C(C[N+](=O)[O-])Sc2ccccc2N)cc1 (stereo unspecified)
active: SR leukemia 4.9% | RPMI-8226 leukemia 6.92% | IGROV1 ovarian -34.9%
inactive: OVCAR-8 ovarian 53.5% | OVCAR-5 ovarian 81.9% | OVCAR-4 ovarian 83.1% | SK-OV-3 ovarian 72.6% | OVCAR-3 ovarian 32.2% | NCI/ADR-RES ovarian 72.6%

c1ccc(-c2cc3cc4ccccc4cn3c2)cc1
inactive: SR leukemia 67.4% | RPMI-8226 leukemia 66.4% | OVCAR-8 ovarian 85.4% | OVCAR-5 ovarian 112% | OVCAR-4 ovarian 76.4% | SK-OV-3 ovarian 92.2% | IGROV1 ovarian 79.7% | OVCAR-3 ovarian 88.9% | HS 578T breast 88.2% | NCI/ADR-RES ovarian 91.7%

O=[N+]([O-])C=C(c1ccccc1)c1ccccc1
inactive: SR leukemia 22.8% | RPMI-8226 leukemia 64.5% | OVCAR-8 ovarian 92.5% | OVCAR-5 ovarian 83.2% | OVCAR-4 ovarian 79.5% | SK-OV-3 ovarian 78% | IGROV1 ovarian 86.5% | OVCAR-3 ovarian 90.1% | NCI/ADR-RES ovarian 75.5%

CCSc1nc2ccccc2o1
inactive: SR leukemia 94.2% | RPMI-8226 leukemia 104% | OVCAR-8 ovarian 103% | OVCAR-5 ovarian 101% | OVCAR-4 ovarian 101% | SK-OV-3 ovarian 104% | IGROV1 ovarian 90.1% | OVCAR-3 ovarian 111% | NCI/ADR-RES ovarian 108%

CC(C)c1ccc(C(=O)OC2CCCC2)cc1
inactive: SR leukemia 105% | RPMI-8226 leukemia 98.3% | OVCAR-8 ovarian 113% | OVCAR-5 ovarian 101% | OVCAR-4 ovarian 106% | SK-OV-3 ovarian 107% | IGROV1 ovarian 103% | OVCAR-3 ovarian 99.3% | NCI/ADR-RES ovarian 99.9%

O=[N+]([O-])/C(=C/c1ccccc1)c1ccccc1
inactive: SR leukemia 88.5% | RPMI-8226 leukemia 108% | OVCAR-8 ovarian 105% | OVCAR-5 ovarian 103% | OVCAR-4 ovarian 99% | SK-OV-3 ovarian 100% | IGROV1 ovarian 104% | OVCAR-3 ovarian 109% | HS 578T breast 110% | NCI/ADR-RES ovarian 106%

CN(C)c1ccc(/C=C/c2sc3ccc4ccccc4c3[n+]2C)cc1
active: SR leukemia -30.7% | RPMI-8226 leukemia -26.6% | OVCAR-8 ovarian -31.1% | OVCAR-5 ovarian -27.3% | OVCAR-4 ovarian -19.9% | SK-OV-3 ovarian -23.7% | IGROV1 ovarian -11.2% | OVCAR-3 ovarian -63% | HS 578T breast -29.1%
inactive: NCI/ADR-RES ovarian 34%

CC(C)N=C(N)/N=C(\N)Nc1ccc2ccc3ccccc3c2c1
active: SR leukemia -47.3% | RPMI-8226 leukemia -26.9% | OVCAR-8 ovarian -60.2% | OVCAR-5 ovarian -88.5% | OVCAR-4 ovarian -56.9% | SK-OV-3 ovarian -63.3% | IGROV1 ovarian -56.7% | OVCAR-3 ovarian -83%
inactive: NCI/ADR-RES ovarian 41.5%

S=C(S)OCN1CCOCC1
inactive: SR leukemia 65.2% | RPMI-8226 leukemia 100% | OVCAR-8 ovarian 88% | OVCAR-5 ovarian 97.6% | OVCAR-4 ovarian 56.5% | SK-OV-3 ovarian 98.9% | IGROV1 ovarian 56.5% | OVCAR-3 ovarian 118% | NCI/ADR-RES ovarian 96.2%

Cc1onc(-c2ccccc2)c1C(=O)N/N=C/c1cc(Cl)cc(Cl)c1O
inactive: SR leukemia 18.5% | RPMI-8226 leukemia 39.6% | OVCAR-8 ovarian 31.1% | OVCAR-5 ovarian 58.1% | OVCAR-4 ovarian 32.1% | SK-OV-3 ovarian 47.6% | IGROV1 ovarian 23.2% | OVCAR-3 ovarian 25.2% | HS 578T breast 80% | NCI/ADR-RES ovarian 17.1%

COC(=O)c1ccc(=O)c2nc3/c(=C/O)c(O)cc(=O)c3[nH]c12
active: SR leukemia -11.4% | IGROV1 ovarian -61.2% | OVCAR-3 ovarian -4.24% | HS 578T breast -10.3%
inactive: RPMI-8226 leukemia 51.1% | OVCAR-8 ovarian 12.2% | OVCAR-5 ovarian 54.7% | OVCAR-4 ovarian 47.4% | SK-OV-3 ovarian 52% | NCI/ADR-RES ovarian 11%

S=C=Nc1ccc(N2CCOCC2)cc1
inactive: SR leukemia 71.2% | RPMI-8226 leukemia 87.8% | OVCAR-8 ovarian 102% | OVCAR-5 ovarian 97.6% | OVCAR-4 ovarian 106% | SK-OV-3 ovarian 93% | IGROV1 ovarian 96.9% | OVCAR-3 ovarian 109% | HS 578T breast 99.3% | NCI/ADR-RES ovarian 101%

CCCCCCN(CCCCCC)CCCNc1nccc2ccccc12
inactive: OVCAR-8 ovarian 12% | OVCAR-5 ovarian 38.1% | OVCAR-4 ovarian 23.4% | SK-OV-3 ovarian 41.9% | IGROV1 ovarian 12.5% | HS 578T breast 12.4% | NCI/ADR-RES ovarian 19.4%
active: SR leukemia -9.78% | RPMI-8226 leukemia -22.8%
